Data reported in PubChem BioAssay AID1745847 (National Center for Advancing Translational Sciences (NCATS), 2022).
The whole screen tested about 2,100 compounds, of which about 670 (32%) were called active. Inconclusive results (about 50%) are left out. The list shows a part of the results. Values without a mark were called inactive. The call rests on the fitted dose curve; in most records, active means well fitted inhibition curve with a large enough effect; inconclusive means small, poorly fitted or top-dose-only effect; inactive means no such curve, though single readings can be large or run the other way.

Test: CMV-Luciferase Counterscreen for Inhibitors of ATXN expression; further: nearly all actives have a fitted effect of over 55% in size
Conditions: HEK-293 CMV-luciferase reporter, luminescence, 24 h; series mostly up to 57.5 µM; activity change, negative = inhibition: at the top concentration
On the % scale 0 is the no-effect control and ±100 the full control effect; potency means the concentration at half of the fitted maximal effect.

Structure (SMILES)	Potency	activity change, negative = inhibition
Cc1ccccc1NC(=O)Nc1nc(C(N)C2CCCCC2)cs1 (configuration not stated)	–	-17.1%
CCCC(=O)NC(c1ccccc1)c1ccc2cccnc2c1O (configuration not stated)	2.24 µM (active)	–
COC(/C(=N/O)c1ccc(Cl)cc1)c1ccccc1 (configuration not stated)	–	-21.2%
Cc1cc(Cl)c(C(=O)Nc2cccc(C(F)(F)F)c2)c(C)n1	17.8 µM (active)	–
CCCC(=O)Nc1c(C(=O)OCC)[nH]c2ccccc12	–	-4.94% [at 11.4 µM]
CCOc1ccc(-n2c(-c3ccccc3)c[n+]3c2CCCCC3)cc1	3.55 µM (active)	–
O=C(N/N=C/c1cc(Br)cc(Br)c1O)c1ccncc1	3.98 µM (active)	–
C/C(=N\NC(=O)C1CCCN(S(=O)(=O)c2ccccc2)C1)c1ccccn1 (configuration not stated)	1.41 µM (active)	–
O=C(O)CSc1cc(NS(=O)(=O)c2cccc([N+](=O)[O-])c2)c2ccccc2c1O	3.55 µM (active)	–
CCC(CC)C(=O)c1c[nH]c(C(=O)NCc2ccccn2)c1	–	5.87%
O=[N+]([O-])c1cc(CN2CCN(c3ccccc3)CC2)c(O)c2ncccc12	7.94 µM (active)	–
CN1C/C(=C/c2cccnc2)C(=O)/C(=C/c2cccnc2)C1	–	-8.05% [at 11.4 µM]
Cc1cc(N/N=C/c2ccccc2[N+](=O)[O-])nc(-n2nc(C)cc2C)n1	7.08 µM (active)	–
CC(=O)NC(c1cc(Cl)c2cccnc2c1O)C(C)C (configuration not stated)	0.794 µM (active)	–
O=C(N/N=C/c1cc(Br)ccc1O)C(c1ccncc1)N1CCOCC1 (configuration not stated)	10 µM (active)	–
O=C(Cc1ccccc1)N/N=C/c1cc(Br)cc(Br)c1O	2.51 µM (active)	–
COc1ccc(C(=O)Cn2c(C(=O)/C=C/c3ccccc3)nc3ccccc32)cc1	–	92.9% [at 11.4 µM]
C(=N\NC(=Nc1ccccc1)c1ccccn1)/c1ccccn1	–	-1.1%
Cc1nc(C(F)(F)F)c(C(=O)N/N=C(\N)c2ccccn2)s1	10 µM (active)	–
Cc1cc(Cl)ccc1-c1cc2nc(NCCCN(C)C)n(C)c(=O)c2s1	–	5.92% [at 11.4 µM]
O=C(c1ccc(Cn2c(=S)[nH]c3ccccc3c2=O)cc1)N1CCN(c2ccccn2)CC1	3.16 µM (active)	–
Cn1c(=O)c(C#N)c(-c2ccc(F)cc2)c2cc(C(=O)c3cc(Cl)cc(Cl)c3O)cnc21	3.55 µM (active)	–

Structure (SMILES)	Potency	activity change, negative = inhibition
O=C1c2cc(Cl)ccc2-c2c(O)cc(Cl)cc21	–	-8.29%
Clc1ccc(-c2cc(C3CCNCC3)[nH]n2)c(Cl)c1	–	-29.5%
CCOc1cc([C@@H]2C[C@H]3CN(c4ccccc4)C(=O)[C@]34CCCN24)ccc1OC	–	4.3%
COc1ccc(Cc2[nH]n3c(=O)cc(C(C)C)nc3c2-c2ccccc2)cc1	8.91 µM (active)	–
COc1ccc(CC(=O)Nc2nc(-c3ccc(OC)c(OC)c3)cs2)cc1OC	3.55 µM (active)	–
O=C(Nc1nc2cc(Cl)ccc2s1)C1CCCN(S(=O)(=O)c2cccc3cccnc23)C1 (configuration not stated)	25.1 µM (active)	–
Cc1ccnc(N2C(=O)c3cccc4c([N+](=O)[O-])ccc(c34)C2=O)c1	12.6 µM (active)	–
Cc1ccc(N=Nc2ccc(O)c3ncccc23)cc1	3.55 µM (active)	–
Cc1ccc(CN2CC(C(=O)Nc3ncc(C)s3)CC2=O)cc1 (configuration not stated)	–	242% [at 11.4 µM]
O=C1/C(=C/c2ccncc2)CCC/C1=C\c1ccncc1	8.91 µM (active)	–
O=C(C1CCCCC1)N1CCN(c2ccnc3cc(Cl)ccc23)CC1	5.01 µM (active)	–
O=C(NC1C=CS(=O)(=O)C1)c1sc2ccccc2c1Cl (configuration not stated)	–	-11.1% [at 11.4 µM]
CC(C(=O)c1ccc(-c2ccccc2)cc1)[n+]1cccc(NC(=O)c2ccccc2)c1 (configuration not stated)	–	-21.8% [at 11.4 µM]
CC(=O)N1c2ccc(S(=O)(=O)N3CCC(C(=O)N4CCN(c5ccc(Cl)cc5)CC4)CC3)cc2CC1C (configuration not stated)	7.94 µM (active)	–
CC(C)(C)c1cc(C(=O)N/N=C/c2ccc([N+](=O)[O-])s2)n[nH]1	11.2 µM (active)	–
O=S(=O)(c1ccc2c(c1)OCCO2)N1CCC(c2nc3ccc(Cl)cc3[nH]2)CC1	3.98 µM (active)	–
C/C(=N\NC(=O)CN(c1ccccc1)S(C)(=O)=O)c1ccccc1O	12.6 µM (active)	–
COc1ccc(CC(=O)N/N=C(\C)c2ccccn2)cc1	8.91 µM (active)	–
COc1cc2c(O)c3c(c(-c4ccc5c(c4)OCO5)c2cc1OC)C(=O)OC3	–	16.4% [at 11.4 µM]
Cc1ccc(Nc2c(-c3ccccn3)nc3cccc(C)n23)cc1	3.55 µM (active)	–
O=C(CN1CCCC1)N/N=C/c1c(O)ccc2ccccc12	1.78 µM (active)	–
O=[N+]([O-])c1ccc(NC(c2ccccc2)c2ccc3cccnc3c2O)cc1 (configuration not stated)	2.51 µM (active)	–

Structure (SMILES)	Potency	activity change, negative = inhibition
CCc1nc(N)nc(N)c1-c1ccc(N(C)Cc2ccccc2)c([N+](=O)[O-])c1	0.501 µM (active)	–
COc1ccc(-n2nc(C(=O)NCC(=O)Nc3cccc(Cl)c3)c3ccccc3c2=O)cc1OC	–	11.4%
Cc1nc(N2CCN(c3ccccn3)CC2)c2c(C)c(C(=O)N3CCN(c4ccc(F)cc4)CC3)sc2n1	14.1 µM (active)	–
CC(C)(C)OC(=O)N1CCC(c2c(C(=O)NCC3CCN(C4CCCC4)C3)cnn2-c2cccc(Cl)c2)CC1 (configuration not stated)	–	-22.1% [at 11.4 µM]
Fc1ccc2[nH]c3c(N4CCc5ccccc5C4)ncnc3c2c1	2.82 µM (active)	–
Oc1ccc2ccccc2c1/C=C/c1ccc2c(Br)cc(Br)c(O)c2n1	3.16 µM (active)	–
C=CCOC(=O)C1=C(C)NC(SCC)=C(C#N)C1c1ccc(Cl)cc1 (configuration not stated)	20 µM (active)	–
CC(C)CCNC(=O)COc1cccc2c1OC(C)(C)C2	–	-14.5%
NS(=O)(=O)c1ccc(CCNC(=O)COC(=O)/C=C/c2cc(Br)ccc2F)cc1	–	-4.52% [at 11.4 µM]
CCOC(=O)C1CCN(c2ncnc3c2cnn3-c2ccc(Cl)cc2)CC1	2.24 µM (active)	–
CCc1nc2ccc(C(=O)Nc3cc(-c4ccccc4)ccc3OC)cn2c1N(CC)CC(=O)N(C)C	31.6 µM (active)	–
Cc1ccc(C)c(S(=O)(=O)N2CCN(Cc3ccc(O)c4ncccc34)CC2)c1	2.82 µM (active)	–
Oc1c(C(Nc2ccccn2)c2cccnc2)cc(Cl)c2cccnc12 (configuration not stated)	12.6 µM (active)	–
O=C(c1cccc(Cl)c1)c1nn(-c2ccccc2)c(=O)cc1C(F)(F)F	25.1 µM (active)	–
c1ccc(-c2cccc(-c3ccccn3)n2)nc1	–	72.5% [at 11.4 µM]
CCn1c(C)nc2cc(C(=O)N/N=C/c3cccc(OC)c3O)ccc21	2.51 µM (active)	–
Cc1ccc(-c2nc3ccc(Cl)cn3c2CC(C)(C)C)cc1	–	-2.84% [at 11.4 µM]
CC(C)N(C(=O)N1CCN(c2ccnc3cc(Cl)ccc23)CC1)C(C)C	12.6 µM (active)	–
CCCCC1C(=O)CC[C@H]2[C@@H]1CC(=O)[C@@H]2C/C=C\CCCC(=O)O (some centres not stated)	–	4.23% [at 11.4 µM]
CC(C)CCn1c(N)c(S(=O)(=O)c2cccs2)c2nc3ccccc3nc21	3.16 µM (active)	–
COc1cccc(/C=N/NC(=O)c2c(C)nc3ccc(Cl)cn23)c1O	1.41 µM (active)	–
O=C(CCN1CCN(c2ccccc2)CC1)N/N=C/c1ccccc1O	0.501 µM (active)	–

Structure (SMILES)	Potency	activity change, negative = inhibition
Cc1ccc(Cc2cnc(NC(=O)/C(C#N)=C/c3ccc(-c4cccc([N+](=O)[O-])c4)o3)s2)cc1	–	-24.2%
Nc1c(C(=O)NCc2ccccc2)c2nc3ccccc3nc2n1-c1ccc2c(c1)OCO2	–	26.3% [at 11.4 µM]
C=CCc1cccc(/C=N/NC(=O)CNc2ccccc2)c1O	2 µM (active)	–
Cc1cccn2c(=O)c3cc(C(=O)NCCc4ccccc4)c(=N)n(CCCn4ccnc4)c3nc12	–	-14.8%
CCOC(=O)c1ccccc1NC(=O)CSc1nc2ccccc2c(=O)n1CCCN1CCOCC1	17.8 µM (active)	–
Cc1ccc(NC(=O)/C=C/c2ccc(S(=O)(=O)N3CCOCC3)cc2)cc1S(=O)(=O)N(C)C	2.51 µM (active)	–
O=C(CCCOc1ccc(Cl)cc1Cl)N/N=C/c1ccccc1O	2.51 µM (active)	–
CCCc1cnc(NCCNCC(O)COc2ccc(Cl)c(Cl)c2)nc1 (configuration not stated)	31.6 µM (active)	–
O=C(Nc1ccc(N2CCN(C(=O)c3ccco3)CC2)c(Cl)c1)c1cccs1	20 µM (active)	–
O=C(NCc1ccccc1)c1ccc(C(=O)N(C2CCCCC2)C2CCCCC2)cc1	31.6 µM (active)	–
Fc1ccc2[nH]c3c(NCc4ccccc4)ncnc3c2c1	0.631 µM (active)	–
Cc1[nH]c(=O)c(C(=O)/C=C/c2ccccc2)c2c1CCCC2	8.91 µM (active)	–
Cc1ccc(SCCC(=O)N/N=C/c2ccccc2O)cc1	1.78 µM (active)	–
Cc1cc2c(N=O)c(NO)ccc2[nH]1	10 µM (active)	–
COc1ccc(CNC(=O)CSc2nc(-c3ccccc3)cc(-c3cccs3)c2C#N)cc1	–	16% [at 11.4 µM]
CCN(CC)CCC(=O)Nc1cccc2c1C(=O)c1ccccc1C2=O	–	-4.68% [at 11.4 µM]
Cc1ccc(S(=O)(=O)N2CCc3ccccc3CC2)cc1	0.794 µM (active)	–
COC(=O)c1ccc(C(=O)Nc2cc(Cl)ccc2Cl)cc1NC(=O)c1ccc(N(C)C)cc1	–	-1.02% [at 11.4 µM]
O=C(c1ccco1)N1CCN(c2ccnc3cc(Cl)ccc23)CC1	14.1 µM (active)	–
CC(C)CC(=NNC(=O)c1ccncc1)c1cc(Cl)ccc1O	0.282 µM (active)	–
Cc1nn(-c2ccccn2)c2c1C(=O)CC(C)(C)C2N=[N+]=[N-] (configuration not stated)	–	-24.8% [at 11.4 µM]
